Hits are enriched below; roughly 2.4% of the tested compounds scored in any of these assays.
PABP FP inh – PABP-poly(A) binding inhibition; P11940; PABP-poly(A) RNA binding, fluorescence polarization; inhibition, % at 35 µM; actives 1% (n = 290,000); AID 2014;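 also: calls also rest on retests at 20 µM and on dose response follow-up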
PfM18AAP inh – PfM18AAP enzyme inhibition; AID 1822; recombinant PfM18AAP, H-Glu-NHMec fluorogenic cleavage; inhibition, % at 7.35 µM; actives 1.2% (n = 290,000);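 active = inhibition above the campaign mean inhibition over all tested compounds plus 3 SD, cut at about 28% in these data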;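 also: 0% = plate median of test compound wells and 100% = 2 mM ZnCl2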
MLLE-PAM2 inh – inhibitors of microRNA-mediated deadenylation, human PABP1 MLLE binding | GST-MLLE / FITC-PAM2 fluorescence polarization | inhibition, % at 20 µM | actives 0.36% (n = 360,000); in the data active = inhibition above about 35%, passing the limit was not always enough;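 also: plate controls were DMSO wells with GST-MLLE for no effect and wells lacking GST-MLLE protein for full effect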
eIF4E 4G PPI – eIF4E/eIF4G interaction inhibition in translation initiation; AID 782; actives 0.37% (n = 220,000); TR-FRET eIF4E-eIF4GI(517-606) binding, 2 h; P63073+Q04637; inhibition, % at 21.7 µM;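 active = inhibition above about 30%, limit read from the data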;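 also: 0% = full FRET control wells and 100% = background wells lacking eIF4GI fragment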
Target sequence (P63073 whole entry, looked up, the tested form may be a part): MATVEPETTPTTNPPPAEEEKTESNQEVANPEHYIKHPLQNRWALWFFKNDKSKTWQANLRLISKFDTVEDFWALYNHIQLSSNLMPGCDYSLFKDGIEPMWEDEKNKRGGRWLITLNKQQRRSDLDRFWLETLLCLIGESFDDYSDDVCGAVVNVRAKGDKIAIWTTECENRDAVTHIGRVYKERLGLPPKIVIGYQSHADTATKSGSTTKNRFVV
Target sequence (Q04637 whole entry, looked up, the tested form may be a part): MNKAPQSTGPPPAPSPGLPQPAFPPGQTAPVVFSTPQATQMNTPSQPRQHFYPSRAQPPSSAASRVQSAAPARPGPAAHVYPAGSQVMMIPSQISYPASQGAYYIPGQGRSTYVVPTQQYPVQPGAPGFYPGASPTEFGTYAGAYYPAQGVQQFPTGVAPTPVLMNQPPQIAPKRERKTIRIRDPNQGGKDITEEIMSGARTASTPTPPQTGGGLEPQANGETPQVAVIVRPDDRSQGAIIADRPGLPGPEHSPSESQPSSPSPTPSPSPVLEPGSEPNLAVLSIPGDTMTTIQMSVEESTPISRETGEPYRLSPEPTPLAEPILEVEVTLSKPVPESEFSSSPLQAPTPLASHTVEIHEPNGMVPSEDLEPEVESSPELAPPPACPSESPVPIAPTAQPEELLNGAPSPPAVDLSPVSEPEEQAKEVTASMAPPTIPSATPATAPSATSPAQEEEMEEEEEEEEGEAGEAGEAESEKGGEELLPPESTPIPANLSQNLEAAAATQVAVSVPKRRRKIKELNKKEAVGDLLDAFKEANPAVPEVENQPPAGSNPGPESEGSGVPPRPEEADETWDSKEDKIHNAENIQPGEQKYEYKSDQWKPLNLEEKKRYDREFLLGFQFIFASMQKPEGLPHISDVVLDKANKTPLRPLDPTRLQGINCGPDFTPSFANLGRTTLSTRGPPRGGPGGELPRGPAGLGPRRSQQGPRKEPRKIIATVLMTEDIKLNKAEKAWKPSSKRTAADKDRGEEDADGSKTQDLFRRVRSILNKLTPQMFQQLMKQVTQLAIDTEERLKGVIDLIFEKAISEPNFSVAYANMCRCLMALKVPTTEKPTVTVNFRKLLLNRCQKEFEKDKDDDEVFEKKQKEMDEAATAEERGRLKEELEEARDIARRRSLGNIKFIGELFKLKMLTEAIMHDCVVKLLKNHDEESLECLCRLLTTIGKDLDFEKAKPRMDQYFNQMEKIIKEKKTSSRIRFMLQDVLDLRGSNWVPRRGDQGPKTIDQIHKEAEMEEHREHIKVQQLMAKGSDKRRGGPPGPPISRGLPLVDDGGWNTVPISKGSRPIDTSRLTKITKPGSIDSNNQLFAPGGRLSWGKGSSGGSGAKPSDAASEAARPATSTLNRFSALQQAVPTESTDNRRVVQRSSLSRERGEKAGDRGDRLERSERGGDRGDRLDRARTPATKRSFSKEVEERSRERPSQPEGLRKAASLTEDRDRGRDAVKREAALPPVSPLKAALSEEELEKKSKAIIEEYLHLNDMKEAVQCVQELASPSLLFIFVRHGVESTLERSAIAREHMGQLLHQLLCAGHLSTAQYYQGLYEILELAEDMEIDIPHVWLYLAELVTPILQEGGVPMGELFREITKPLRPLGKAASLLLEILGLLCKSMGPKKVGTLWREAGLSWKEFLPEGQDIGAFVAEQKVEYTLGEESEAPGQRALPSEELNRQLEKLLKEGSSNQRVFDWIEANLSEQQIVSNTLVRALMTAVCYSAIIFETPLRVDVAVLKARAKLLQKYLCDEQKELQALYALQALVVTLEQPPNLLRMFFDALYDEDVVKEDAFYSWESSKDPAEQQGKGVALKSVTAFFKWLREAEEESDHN
eIF4H inh – inhibitors of RNA binding by human eIF4H | Q15056 | eIF4H fluorescence polarization binding assay | inhibition, % at 35 µM | actives 0.94% (n = 290,000) | AID 2012;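 also: calls also rest on retests at 20 µM and on dose response follow-up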
PERK inhibitor – inhibitors of human PERK kinase | CHO PERK-DD fusion, SEAP luminescence translation reporter | inhibition, % at 5.6 µM | actives 0.17% (n = 220,000) | AID 1416;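 active = inhibition above the mean inhibition of all tested compounds plus 3 SD, set separately per screening campaign, cut at about 2.9% in these data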;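 also: PERK kinase domain activated by AP20187 dimerizer at 100 nM; 0% = DMSO with dimerizer and 100% = rapamycin at 8.4 µM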
* hit, by the source's call; · = not tested or not shown; + = active, no number; [ ] = another dose, or the depositor's remark. Unless noted, no rule for the calls is given here.

SMILES	PABP FP inh	PfM18AAP inh	MLLE-PAM2 inh	eIF4E 4G PPI	eIF4H inh	PERK inhibitor
C#CCN(C(=O)Nc1ccccc1)c1ccccc1	58.6*	-2.9	8.4	14.5	3.2*	1.1
O=C(NNC(=O)c1ccc(-c2ccccc2)cc1)Nc1ccccc1F	-5.2	2.1	-9.5	·	-8.6	·
COc1ccc(C2C=C(c3ccc(C)cc3)Nc3ncnn32)cc1 (stereo unspecified)	12.7	16.4	41.2*	·	0.7	-0.4
COc1ccc2c(C#N)c3ccccn3c2c1	2.6	4.1	54.4*	0.7	16.9	0.7
O=C(CNC(=O)Cc1cccc2ccccc12)NCc1ccc(F)cc1	-10.1	-10.0	2.9	·	6.0	·
CCOCCCNC(=S)N1CCC(NC(=O)c2ccco2)CC1	67.6*	-8.8	-23.1	0.4	-8.5	0.0
Fc1ccccc1-c1n[nH]c(=S)n1CC1CCCO1 (stereo unspecified)	-2.9	31.6*	-10.0	-0.7	5.1	0.1
CCN(CC)c1ccc(-n2c(C)c(C(C)=O)c(C(C)=O)c2C)cc1	1.2	28.2*	-27.0	-6.6	-7.1	-0.9
CCC1c2ccc(C)n2CCN1C(=O)Nc1ccccc1C(=O)OC (stereo unspecified)	124.9*	4.8	24.0	6.1	131.7	0.2
C=CCOC(=O)C1=C(C)OC(N)=C(C#N)C1c1ccc2c(c1)OCO2 (stereo unspecified)	-0.8	0.3	11.1	0.4	-0.4	0.5
CCc1ccccc1NC(=O)c1ccc([N+](=O)[O-])s1	-3.6	0.0	2.7	0.2	-0.6	0.1
Cc1[nH]n(-c2ccccc2)c(=S)c1C=Nc1ccc([N+](=O)[O-])cc1	2.8	50.9*	-1.2	0.1	2.9	1.3
COc1cc2c3c(c1)/C(=C1/SC(NC(C)=O)=NC1=O)C(=O)N3C(C)(C)C=C2C	8.5	-2.6	36.9*	-6.9	17.8	0.4
COc1ccc(/C=C\C(=O)CC(O)(c2ccccc2)C(F)(F)F)cc1 (stereo unspecified)	-4.8	-7.5	1.5	10.5	-10.2	-1.3
COC(=O)C1=C(C(=O)OC)SC2(S1)C(C(=O)OC)=C(C(=O)OC)SC1=C2c2cc(C)ccc2NC1(C)C	3.1	29.3*	23.9	-0.2	-2.5	-0.9
O=C(Cc1cccs1)OCC(=O)c1ccco1	36.2	-0.4	23.9	8.9	23.5	0.0
Clc1ccc(/C=N/c2c(-c3ccco3)nc3ccccn23)cc1	120.4*	13.8	39.3*	10.6	127.5*	2.6
COC(=O)CCCCCNc1ccc(C(=O)OC)cc1N	13.7	-8.3	-5.5	0.6	-6.6	-1.2
Cc1cccc(CSC2=NCCN2S(=O)(=O)c2ccc(F)cc2)c1	-9.3	-3.0	-3.1	·	-3.3	·
O=C(NC(=S)NNC(=O)c1cccs1)c1ccccc1	0.8	10.5	21.8	·	10.1	·
CC(O)c1n(C)c(Cl)c[n+]1C (stereo unspecified)	64.6*	-2.1	-120.2	-7.3	0.4	0.7
Cc1ccccc1-c1nc(S(=O)(=O)c2ccccc2)c(N2CCCC2)o1	·	·	41.6*	·	·	·
COc1ccc2c(c1)c(CC(=O)Nc1ccc(C(C)=O)cc1)c(C)n2C(=O)c1ccc(Cl)cc1	+	5.7	-10.0	-2.1	52.9*	-0.6
CCN(CC)CCCNC(=O)CC1Sc2ccccc2NC1=O (stereo unspecified)	-3.0	0.8	-1.7	32.0*	-5.5	1.0
COc1ccc(C(C(=O)NC(C)(C)C)N(C(=O)CCC(=O)Nc2cc(C)on2)c2ccccc2F)cc1 (stereo unspecified)	-7.4	-2.9	-10.5	·	2.5	·
SMILES	PABP FP inh	PfM18AAP inh	MLLE-PAM2 inh	eIF4E 4G PPI	eIF4H inh	PERK inhibitor
O=C(CSc1ccsc1[N+](=O)[O-])Nc1cccc(F)c1	-4.4	10.2	-1.1	49.9*	73.7	0.6
O=C(CC(Sc1ccccc1)c1cccs1)c1ccco1 (stereo unspecified)	-5.0	10.0	36.8*	1.3	-4.0	2.1
CCOC(=O)c1sc(NC(=O)C2CCCO2)c(C(=O)OC)c1C (stereo unspecified)	·	-1.4	·	·	·	2.1
CC(C)COc1ccc(-c2nn(-c3ccccc3)cc2/C=C2/SC(=S)N(CC(=O)O)C2=O)cc1	12.3	3.0	-1.9	·	92.8*	·
CC(C)C#Cc1cnc2c(c1)C(=O)N([C@@H](C)CO)C[C@@H](C)[C@H](CN(C)Cc1cccc(F)c1)O2	·	·	1.3	·	·	·
CN1/C(=C\C(=O)c2cccc([N+](=O)[O-])c2)Sc2ccccc21	-1.9	12.0	39.0*	·	11.1	·
CSCC(CO)NS(=O)(=O)c1ccc(C)cc1 (stereo unspecified)	-20.4	-3.6	-12.8	4.3	-9.3	2.9*
C/C=C/C(=O)OCC(=O)Nc1ccc(SC(F)F)cc1	50.1*	-8.0	29.3	2.3	+	0.0
CCc1nnc(NC(=O)C2CCN(c3nc(C)cc(C)n3)CC2)s1	5.1	-1.2	-16.8	1.1	-0.7	-0.5
C/C(=N\NC(=O)c1ccc(Cn2cc(Br)cn2)o1)c1ccc(NC(=O)c2ccoc2C)cc1	2.1	-7.2	1.7	·	-3.4	·
CC(C)(C)c1ccc(C(=O)Nc2ccc(S(N)(=O)=O)cc2)cc1	15.1*	1.2	6.5	5.3	61.6*	-0.3
N#CC(C(=O)O)=C1CCCC1	9.3	-1.1	-6.6	1.7	6.9	0.3
CCOc1cc(-c2cc(-c3ccc(C)cc3)nc(N)c2C#N)ccc1O	73.7*	10.0	-40.1	4.2	57.5*	-2.5
COC(=O)C1=C(C)NC(=O)/C1=C\N(C)C	+	4.1	42.5*	3.1	78.8*	1.7
C=C(C)CN1C(=O)c2ccccc2C1=O	2.9*	3.8	-2.9	-7.7	56.6	0.8
S=C(Nc1ccccc1)Nc1ccccn1	·	·	23.4	·	·	·
COc1ccc(OCC(=O)Nc2c(C)ccc3nsnc23)cc1	6.3	0.1	7.6	·	-21.4	·
COc1cccc(/C=N/Nc2c(Cl)cncc2Cl)c1O	10.2	-3.0	-2.0	·	-7.9	·
CC(=O)Nc1ccc2c(O)cc(S(=O)(=O)O)cc2c1	·	·	7.9	·	·	·
S=C(Nc1ccccn1)NC1CCCCC1	-5.3	18.7	-41.5	94.3*	3.0	0.1
CCN(CC)c1ccc(/C=C2\CCC(/C=C(\C#N)C(=O)Nc3ccccc3F)=C2N2CCOCC2)cc1	1.4	6.3	-77.8	1.4	61.3*	0.7
O=c1[nH][nH]c(-c2ccccc2)c1C=Nc1cccc(Cl)c1	-4.1	2.9	4.1	-0.6	-2.6	2.9*
CCC(C)C(NS(=O)(=O)c1ccc(C)cc1)C(=O)O (stereo unspecified)	6.4	-2.7	-1.9	3.1	10.3	0.7
CN(Cc1cnccn1)Cc1c(C(=O)N2CCc3ccccc3C2)nc2ccc(Cl)cn12	14.7	8.5	10.3	1.3	16.8	0.8
O=C(O)c1ccccc1C(=O)Nc1nccs1	-6.1	-5.2	-4.2	71.8*	4.4	1.7
N#Cc1c(-c2cccc(Br)c2)cc(-c2ccco2)[nH]c1=O	-5.3	2.1	-3.2	6.6	75.8	0.0
